# From PubChem BioAssay (NCI)
# This is part of a sample that, as a whole, favours compounds with a hit. Of some 83,000 tested, about 20% had one in any assay.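 For each line, cells grew in 96-well plates with the test compound present at a single concentration for 48 hours.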 Activity calls are given as the source filed them. Rule for the calls: active = growth percent below 10; inactive = the rest.
# Tested on: HCT-15 colon
# Experiment: NCI-60 one-dose screen, 48 h (100 = growth as untreated, 0 = no growth, -100 = all killed)
# Settings: 10 µM unless noted
row,SMILES,growth
1,O=[N+]([O-])c1ccc(NC(=S)NNC(=S)Nc2ccc(F)cc2)cc1,61.7% (inactive)
2,O=C(COc1ccc(/C=C2\C(=O)Nc3ccc(F)cc32)cc1)Nc1ccccc1,99.1% (inactive)
3,O=C1[C@@H]2Cc3c([nH]c4ccccc34)[C@H](c3ccc(Br)cc3)N2C(=O)CN1C1CCN(Cc2c(Cl)cccc2Cl)CC1,89.4% (inactive)
4,C/C(=N\NC(=O)/C=C/CC(=O)O)c1nnn(-c2ccc([N+](=O)[O-])cc2)c1C,105% (inactive)
5,CS(=O)(=O)c1nccc(-c2c(-c3cccc(OCc4ccc(Cl)c(C(F)(F)F)c4)c3)nc3sccn23)n1,-30.7% (active)
6,CCOC(=O)Nc1ccc2c(ccn2C(=O)c2cccc(F)c2)c1,29% (inactive)
7,COC(=O)c1cccc(NC2=CC(=O)C(C)=C(C)C2=O)c1,93.8% (inactive)
8,CCCCc1nc2c(N)nc3ccccc3c2n1Cc1ccc(OC)cc1,58.3% (inactive)
9,COC(=O)CCSC1=C(C)C(=O)c2ccccc2C1=O,58.5% (inactive)
10,O=S(=O)(NCCCNc1nccc(-c2[nH]c(-c3ccccc3)nc2-c2ccc(F)c(O)c2)n1)c1cccc(F)c1,86% (inactive)
11,C/C(=C(\c1ccc(O)cc1)c1ccc(OCCN2CCCCCC2)cc1)c1ccc(Cl)cc1,-88.7% (active)
12,Fc1cccc(Cl)c1/C=N/Nc1nc(N/N=C/c2c(F)cccc2Cl)nc(N2CCCCC2)n1,3.94% (active)
13,COc1cc2cc(Oc3ccc(NC(=O)Nc4ccc(F)c(C(F)(F)F)c4)cc3)c(C)nc2cc1OCCN(C)C,29.2% (inactive)
14,COC(=O)c1cccc(NC2=C(Cl)C(=O)C(C)=C(C)C2=O)c1,112% (inactive)
15,O=C1C(SCc2ccccc2)=C(Cl)CN1c1ccc(Cl)cc1,88.6% (inactive)
16,Cc1ccc2c(n1)C(=O)C(Cl)=C(Nc1cccc(C(F)(F)F)c1)C2=O,-61.1% (active)
17,Cc1cc(C)cc(NC2=C(Cl)C(=O)c3nc(C)ccc3C2=O)c1,9.74% (active)
18,COc1ccc2[nH]cc(/C=N/Nc3ccnc4cc(Cl)ccc34)c2c1,-88.1% (active)
19,COc1ccccc1N1CCN(C2=C(Cl)C(=O)c3ncccc3C2=O)CC1,55.5% (inactive)
20,C#CCN(C)CCCOc1ccc(NC(=O)CCCCCCCCC(=O)NO)cc1Cl,75% (inactive)

row,SMILES,growth
1,Cn1cc(C2=C(c3coc4cc(Br)ccc34)C(=O)NC2=O)c2ccccc21,37.3% (inactive)
2,CCc1cc(OC(=O)N2CCN(CCC(C)(COC(C)(C)C)COC(C)(C)C)CC2)ccc1Nc1cc(-c2ccc(-n3cccn3)cc2)[nH]n1,65.9% (inactive)
3,CS(=O)(=O)c1ccc(/C(=N/N=C(N)N)c2ccc(F)cc2)cc1,74.9% (inactive)
4,O=C(N/N=C\c1ccc(F)cc1)c1ccc2nc(-c3ccc(Br)cc3)[nH]c2c1,22.2% (inactive)
5,CNC(=O)Nc1ccc(Nc2cc(-c3ccc(-n4cccn4)cc3)[nH]n2)c(C)c1,103% (inactive)
6,COc1ccc(C(C)=C(c2ccc(OCCN(C)C)cc2)c2ccc(OCCN(C)C)cc2)cc1,-46.1% (active)
7,CN1CCN(c2ccc(C(=O)/C=C/c3cc(F)cc(C(F)(F)F)c3)cc2)CC1,27.5% (inactive)
8,O=C1c2ccccc2C23C(=C(c4cncnc4)c4ccccc42)CCCN13 (stereo not given),104% (inactive)
9,NC(=O)c1c(NC(=O)c2ccc(C(F)(F)F)cc2)sc2c1CCC(=O)C2,-21.2% (active)
10,Cc1ccc2c(n1)C(=O)C(Cl)=C(Nc1cccc(C)c1C)C2=O,9.66% (active)
11,CCCCCCNC(=O)Oc1ccc(/C(=C(/C)c2ccc(OC)cc2)c2ccc(OCCN3CCCCCC3)cc2)cc1,-39.1% (active)
12,NS(=O)(=O)c1ccc(Nc2nc(N/N=C/C=C/c3ccccc3)nc(Nc3ccccc3)n2)cc1,45% (inactive)
13,CC/C(=C(/c1ccc(Cl)cc1)c1ccc(OCCN)cc1)c1ccccc1,55.7% (inactive)
14,COC(=O)c1ccc(NC2=C(Cl)C(=O)C(C)=C(C)C2=O)cc1,40% (inactive)
15,COc1ccc(NC(=O)CCCCCCNC(=O)C(O)(O)C(F)(F)F)cc1,67.7% (inactive)
16,COc1cc2c3c(cc4c5c(ccc4c3c1OC)OCO5)N(CCN(C)C)C2=O,-6.74% (active)
17,O=S(=O)(Oc1ccc(-c2cn3ccoc3n2)cc1)C1CCCCC1,62.7% (inactive)
18,COc1ccc(-c2nc(C#N)c(N3CCC(S(=O)(=O)N4CCOCC4)CC3)o2)cc1,105% (inactive)
19,O=c1c2cc(-c3ccc(F)cc3F)ccc2n(Nc2ccccc2)c(=O)n1-c1cccc(C(F)(F)F)c1,11.4% (inactive)
20,COc1ccc(OC)c(CCn2cncc2-c2c[nH]c3ccc(Cl)cc23)c1,32.8% (inactive)

# Tested on: HT29 colon
# Experiment: as above
# Settings: 10 µM unless noted
row,SMILES,growth
1,O=[N+]([O-])c1ccc(NC(=S)NNC(=S)Nc2ccc(F)cc2)cc1,98% (inactive)
2,O=C(COc1ccc(/C=C2\C(=O)Nc3ccc(F)cc32)cc1)Nc1ccccc1,107% (inactive)
3,O=C1[C@@H]2Cc3c([nH]c4ccccc34)[C@H](c3ccc(Br)cc3)N2C(=O)CN1C1CCN(Cc2c(Cl)cccc2Cl)CC1,84.4% (inactive)
4,C/C(=N\NC(=O)/C=C/CC(=O)O)c1nnn(-c2ccc([N+](=O)[O-])cc2)c1C,106% (inactive)
5,CS(=O)(=O)c1nccc(-c2c(-c3cccc(OCc4ccc(Cl)c(C(F)(F)F)c4)c3)nc3sccn23)n1,95.8% (inactive)
6,CCOC(=O)Nc1ccc2c(ccn2C(=O)c2cccc(F)c2)c1,1.15% (active)
7,COC(=O)c1cccc(NC2=CC(=O)C(C)=C(C)C2=O)c1,110% (inactive)
8,CCCCc1nc2c(N)nc3ccccc3c2n1Cc1ccc(OC)cc1,32.9% (inactive)
9,COC(=O)CCSC1=C(C)C(=O)c2ccccc2C1=O,110% (inactive)
10,O=S(=O)(NCCCNc1nccc(-c2[nH]c(-c3ccccc3)nc2-c2ccc(F)c(O)c2)n1)c1cccc(F)c1,99.4% (inactive)
11,C/C(=C(\c1ccc(O)cc1)c1ccc(OCCN2CCCCCC2)cc1)c1ccc(Cl)cc1,-72.8% (active)
12,Fc1cccc(Cl)c1/C=N/Nc1nc(N/N=C/c2c(F)cccc2Cl)nc(N2CCCCC2)n1,3.5% (active)
13,COc1cc2cc(Oc3ccc(NC(=O)Nc4ccc(F)c(C(F)(F)F)c4)cc3)c(C)nc2cc1OCCN(C)C,66.5% (inactive)
14,COC(=O)c1cccc(NC2=C(Cl)C(=O)C(C)=C(C)C2=O)c1,105% (inactive)
15,O=C1C(SCc2ccccc2)=C(Cl)CN1c1ccc(Cl)cc1,84.5% (inactive)
16,Cc1ccc2c(n1)C(=O)C(Cl)=C(Nc1cccc(C(F)(F)F)c1)C2=O,105% (inactive)
17,Cc1cc(C)cc(NC2=C(Cl)C(=O)c3nc(C)ccc3C2=O)c1,107% (inactive)
18,COc1ccc2[nH]cc(/C=N/Nc3ccnc4cc(Cl)ccc34)c2c1,-42.3% (active)
19,COc1ccccc1N1CCN(C2=C(Cl)C(=O)c3ncccc3C2=O)CC1,111% (inactive)
20,C#CCN(C)CCCOc1ccc(NC(=O)CCCCCCCCC(=O)NO)cc1Cl,67.8% (inactive)

row,SMILES,growth
1,Cn1cc(C2=C(c3coc4cc(Br)ccc34)C(=O)NC2=O)c2ccccc21,51.7% (inactive)
2,CCc1cc(OC(=O)N2CCN(CCC(C)(COC(C)(C)C)COC(C)(C)C)CC2)ccc1Nc1cc(-c2ccc(-n3cccn3)cc2)[nH]n1,47.3% (inactive)
3,CS(=O)(=O)c1ccc(/C(=N/N=C(N)N)c2ccc(F)cc2)cc1,91.5% (inactive)
4,O=C(N/N=C\c1ccc(F)cc1)c1ccc2nc(-c3ccc(Br)cc3)[nH]c2c1,-58.9% (active)
5,CNC(=O)Nc1ccc(Nc2cc(-c3ccc(-n4cccn4)cc3)[nH]n2)c(C)c1,120% (inactive)
6,COc1ccc(C(C)=C(c2ccc(OCCN(C)C)cc2)c2ccc(OCCN(C)C)cc2)cc1,-53.5% (active)
7,CN1CCN(c2ccc(C(=O)/C=C/c3cc(F)cc(C(F)(F)F)c3)cc2)CC1,15.9% (inactive)
8,O=C1c2ccccc2C23C(=C(c4cncnc4)c4ccccc42)CCCN13 (stereo not given),101% (inactive)
9,NC(=O)c1c(NC(=O)c2ccc(C(F)(F)F)cc2)sc2c1CCC(=O)C2,0.0943% (active)
10,Cc1ccc2c(n1)C(=O)C(Cl)=C(Nc1cccc(C)c1C)C2=O,87.6% (inactive)
11,CCCCCCNC(=O)Oc1ccc(/C(=C(/C)c2ccc(OC)cc2)c2ccc(OCCN3CCCCCC3)cc2)cc1,-34% (active)
12,NS(=O)(=O)c1ccc(Nc2nc(N/N=C/C=C/c3ccccc3)nc(Nc3ccccc3)n2)cc1,34.6% (inactive)
13,CC/C(=C(/c1ccc(Cl)cc1)c1ccc(OCCN)cc1)c1ccccc1,79.9% (inactive)
14,COC(=O)c1ccc(NC2=C(Cl)C(=O)C(C)=C(C)C2=O)cc1,63.3% (inactive)
15,COc1ccc(NC(=O)CCCCCCNC(=O)C(O)(O)C(F)(F)F)cc1,23.1% (inactive)
16,COc1cc2c3c(cc4c5c(ccc4c3c1OC)OCO5)N(CCN(C)C)C2=O,-9.31% (active)
17,O=S(=O)(Oc1ccc(-c2cn3ccoc3n2)cc1)C1CCCCC1,96.7% (inactive)
18,COc1ccc(-c2nc(C#N)c(N3CCC(S(=O)(=O)N4CCOCC4)CC3)o2)cc1,101% (inactive)
19,O=c1c2cc(-c3ccc(F)cc3F)ccc2n(Nc2ccccc2)c(=O)n1-c1cccc(C(F)(F)F)c1,59.3% (inactive)
20,COc1ccc(OC)c(CCn2cncc2-c2c[nH]c3ccc(Cl)cc23)c1,10.1% (inactive)
